Experimental data from PubChem BioAssay.
Calls of active or inactive are those of the source.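 Rule for the calls, unless noted: active = viability at or under a set limit in both replicates, limit being median viability minus 3 SD (cut at about 48% in these data, passing the limit was not always enough); inconclusive = at or under the limit in just one replicate; inactive = at or above the limit in both replicates.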

Experiment: growth inhibitors of H69AR lung tumor, primary screen, human, duplicate replicates (AID 580);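 note: 100% = mean luminescence of untreated wells and 0% = no signal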
Settings: H69AR lung tumor cells viability, ATP luminescence, 72 h; at 10 µM; active compounds read low

Structure (SMILES) | viability
Cc1ccc(-c2nnc(-c3cccc(Br)c3)o2)cc1 | 89.6% (inactive)
CCCNS(=O)(=O)c1ccc(OCC(=O)Nc2ccccc2F)cc1 | 87.3% (inactive)
NS(=O)(=O)c1ccc(C(=O)O)cc1 | 99% (inactive)
CCC1CCCCN1CCCNC(=O)c1ccc(CS(=O)(=O)Cc2ccccc2F)o1 (stereo not given) | 92.9% (inactive)
Cc1cc(C(=O)Nc2ccc(S(=O)(=O)Nc3onc(C)c3C)cc2)cs1 | 99.4% (inactive)
NS(=O)(=O)c1cc2c(cc1C(F)(F)F)NCNS2(=O)=O | 109% (inactive)
O=C(NCCCN1CCN(Cc2ccccc2)CC1)C1CCN(c2nnc(-n3cccc3)s2)CC1 | 88.7% (inactive)
C=CCn1c(SCn2nnc3ccccc3c2=O)nnc1-c1ccc(Br)cc1 | 89.1% (inactive)
COc1ccccc1C(=O)NCC(=O)Nc1ccccc1 | 98.5% (inactive)
CN(C)C(=O)Oc1ccc[n+](C)c1 | 87% (inactive)
COC(=O)CSc1nnc(-c2ccc(OC)cc2OC)o1 | 109% (inactive)
CCN(CC)CCCN1C(=O)C(=O)/C(=C(/O)c2ccc3c(c2)OCO3)C1c1ccccn1 (stereo not given) | 93.3% (inactive)
O=C(CSc1n[nH]c(=O)[nH]c1=O)c1ccccc1 | 101% (inactive)
Cc1noc(C)c1C(=O)N1CCN(C(=O)c2sc3cc(Cl)ccc3c2Cl)CC1 | 89% (inactive)
CCCCOC(=O)Nc1nccs1 | 103% (inactive)
CCOC(=O)C1CCN(C(C)=C2C(=O)c3ccccc3C2=O)CC1 | 105% (inactive)
NC(N)=NC(N)=NCCc1ccccc1 | 99.4% (inactive)
CCCc1cc(=O)[nH]c(=S)[nH]1 | 84% (inactive)
CN(C)C(CNC(=O)Nc1cccc(Cl)c1)c1cccnc1 (stereo not given) | 90.6% (inactive)
Cc1cc(S(=O)(=O)N(Cc2ccccc2)Cc2ccc(N(C)C)cc2)ccc1-n1cnnn1 | 84% (inactive)

Structure (SMILES) | viability
CC(=O)Nc1c(O)[nH]c2ccccc12 | 93.6% (inactive)
CCC(=O)OC1(C#CCOc2ccc(OC)cc2)CCN(C)CC1 | 105% (inactive)
COCCN(Cc1cc2cccc(C)c2[nH]c1=O)C(=O)c1ccccc1 | 102% (inactive)
COc1ccc(-n2c(SCC(N)=O)nc3sc4c(c3c2=O)CCN(C)C4)cc1 | 101% (inactive)
COc1ccc(CNCC(=O)Nc2cc(C)nn2-c2nc(C)cc(C)n2)cc1OC | 11.9% (active)
Cc1nn(C)cc1C1C2=C(CC(C)(C)CC2=O)OC2=C1C(=O)CC(C)(C)C2 | 89.8% (inactive)
CCn1c(SCC(=O)c2ccc(C)cc2)nnc1-c1ccoc1C | 108% (inactive)
CCN(CC)CCCN1C(=O)C(O)=C(C(C)=O)C1c1cccc(OC)c1 (stereo not given) | 93% (inactive)
Cc1ccc(S(=O)(=O)N2CCN(C(=O)CSc3nc4ccccc4c(=O)[nH]3)CC2)c(C)c1 | 85.1% (inactive)
CCN(CC)CCCNc1oc(-c2cccc(Cl)c2)nc1C#N | 76.6% (inactive)
Nn1c(SCC(=O)Nc2ccc(S(=O)(=O)N3CCCC3)cc2)nnc1C(F)(F)F | 90.8% (inactive)
CN(C)c1ccc(NC(=O)Nc2cccc(Cl)c2)cc1 | 88.7% (inactive)
Cc1c(C=NCCOCc2ccccc2)cnn1C | 96.2% (inactive)
CCN1CCN(C(=O)N[C@@H](C(=O)N[C@@H]2C(=O)N3[C@@H]2SC(C)(C)[C@@H]3C(=O)O)c2ccccc2)C(=O)C1=O | 91.5% (inactive)
Cc1ccc2nc3c(cc(C(=O)NCC4CCCO4)n3C)c(=O)n2c1 (stereo not given) | 94.9% (inactive)
COc1ccc(OC)c(S(=O)(=O)Nc2ccccc2SC)c1 | 100% (inactive)
CCOc1nc(-c2ccccc2)ccc1-c1noc(-c2ccc(OC)c(OC)c2)n1 | 67.1% (inactive)
Cc1cnc(NC(=O)C2=C(O)c3ccccc3S(=O)(=O)N2C)s1 | 89.9% (inactive)
O=C(NC1CCCC1)C(c1cccs1)N(Cc1ccco1)C(=O)Cn1nnc(-c2cccs2)n1 (stereo not given) | 92.8% (inactive)
Cc1cc(C)nc(NC2=NCC(=O)N2c2ccc(Cl)cc2)n1 | 97.1% (inactive)

Experiment: reversal of MRP1-mediated doxorubicin resistance, pilot screen, H69AR cells, doxorubicin co-treatment (AID 601;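 active = viability loss from added drug above about 55%, and viability with drug at most 40%, in both replicates, limit read from the data, passing the limit was not always enough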)
Settings: H69AR cells + 2 uM doxorubicin, CellTiter-Glo, 72 h; at 10 µM; active compounds read high

Structure (SMILES) | differential viability (reversal)
Cc1ccc(-c2nnc(-c3cccc(Br)c3)o2)cc1 | -3% (inactive)
CCCNS(=O)(=O)c1ccc(OCC(=O)Nc2ccccc2F)cc1 | 8.17% (inactive)
NS(=O)(=O)c1ccc(C(=O)O)cc1 | 11.6% (inactive)
CCC1CCCCN1CCCNC(=O)c1ccc(CS(=O)(=O)Cc2ccccc2F)o1 (stereo not given) | -12.3% (inactive)
Cc1cc(C(=O)Nc2ccc(S(=O)(=O)Nc3onc(C)c3C)cc2)cs1 | 2.97% (inactive)
NS(=O)(=O)c1cc2c(cc1C(F)(F)F)NCNS2(=O)=O | 8.31% (inactive)
O=C(NCCCN1CCN(Cc2ccccc2)CC1)C1CCN(c2nnc(-n3cccc3)s2)CC1 | 4.26% (inactive)
C=CCn1c(SCn2nnc3ccccc3c2=O)nnc1-c1ccc(Br)cc1 | 7.09% (inactive)
COc1ccccc1C(=O)NCC(=O)Nc1ccccc1 | -1.45% (inactive)
CN(C)C(=O)Oc1ccc[n+](C)c1 | 5.36% (inactive)
COC(=O)CSc1nnc(-c2ccc(OC)cc2OC)o1 | 16.5% (inactive)
CCN(CC)CCCN1C(=O)C(=O)/C(=C(/O)c2ccc3c(c2)OCO3)C1c1ccccn1 (stereo not given) | 4.7% (inactive)
O=C(CSc1n[nH]c(=O)[nH]c1=O)c1ccccc1 | 4.23% (inactive)
Cc1noc(C)c1C(=O)N1CCN(C(=O)c2sc3cc(Cl)ccc3c2Cl)CC1 | 8.48% (inactive)
CCCCOC(=O)Nc1nccs1 | 1.28% (inactive)
CCOC(=O)C1CCN(C(C)=C2C(=O)c3ccccc3C2=O)CC1 | 10.4% (inactive)
NC(N)=NC(N)=NCCc1ccccc1 | -0.22% (inactive)
CCCc1cc(=O)[nH]c(=S)[nH]1 | 2.76% (inactive)
CN(C)C(CNC(=O)Nc1cccc(Cl)c1)c1cccnc1 (stereo not given) | 8.96% (inactive)
Cc1cc(S(=O)(=O)N(Cc2ccccc2)Cc2ccc(N(C)C)cc2)ccc1-n1cnnn1 | -3.54% (inactive)

Structure (SMILES) | differential viability (reversal)
CC(=O)Nc1c(O)[nH]c2ccccc12 | -1.07% (inactive)
CCC(=O)OC1(C#CCOc2ccc(OC)cc2)CCN(C)CC1 | 1.41% (inactive)
COCCN(Cc1cc2cccc(C)c2[nH]c1=O)C(=O)c1ccccc1 | 7.6% (inactive)
COc1ccc(-n2c(SCC(N)=O)nc3sc4c(c3c2=O)CCN(C)C4)cc1 | -9.52% (inactive)
COc1ccc(CNCC(=O)Nc2cc(C)nn2-c2nc(C)cc(C)n2)cc1OC | -58.3% (inactive)
Cc1nn(C)cc1C1C2=C(CC(C)(C)CC2=O)OC2=C1C(=O)CC(C)(C)C2 | -5.79% (inactive)
CCn1c(SCC(=O)c2ccc(C)cc2)nnc1-c1ccoc1C | 8.75% (inactive)
CCN(CC)CCCN1C(=O)C(O)=C(C(C)=O)C1c1cccc(OC)c1 (stereo not given) | 5.69% (inactive)
Cc1ccc(S(=O)(=O)N2CCN(C(=O)CSc3nc4ccccc4c(=O)[nH]3)CC2)c(C)c1 | 16.8% (inactive)
CCN(CC)CCCNc1oc(-c2cccc(Cl)c2)nc1C#N | -0.39% (inactive)
Nn1c(SCC(=O)Nc2ccc(S(=O)(=O)N3CCCC3)cc2)nnc1C(F)(F)F | -6.72% (inactive)
CN(C)c1ccc(NC(=O)Nc2cccc(Cl)c2)cc1 | 3.98% (inactive)
Cc1c(C=NCCOCc2ccccc2)cnn1C | 14% (inactive)
CCN1CCN(C(=O)N[C@@H](C(=O)N[C@@H]2C(=O)N3[C@@H]2SC(C)(C)[C@@H]3C(=O)O)c2ccccc2)C(=O)C1=O | -13.4% (inactive)
Cc1ccc2nc3c(cc(C(=O)NCC4CCCO4)n3C)c(=O)n2c1 (stereo not given) | 7.85% (inactive)
COc1ccc(OC)c(S(=O)(=O)Nc2ccccc2SC)c1 | 18.9% (inactive)
CCOc1nc(-c2ccccc2)ccc1-c1noc(-c2ccc(OC)c(OC)c2)n1 | -4.04% (inactive)
Cc1cnc(NC(=O)C2=C(O)c3ccccc3S(=O)(=O)N2C)s1 | 0.62% (inactive)
O=C(NC1CCCC1)C(c1cccs1)N(Cc1ccco1)C(=O)Cn1nnc(-c2cccs2)n1 (stereo not given) | -1.47% (inactive)
Cc1cc(C)nc(NC2=NCC(=O)N2c2ccc(Cl)cc2)n1 | 1.69% (inactive)
